Bioassay records as filed in PubChem BioAssay.
C-LANA FP – inhibitors of KSHV LANA C-terminal domain DNA binding; MBP-C-LANA/FAM-LBS DNA binding, fluorescence polarization; inhibition, % at 9 µM; hit rate 0.078% among 340,000; AID 504423;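 active = highest replicate inhibition at or above 60% at 9 µM, even if other replicates fall short; inactive = all replicates below 60% inhibition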;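 note: 0% = neutral control wells and 100% = 4 µM acridine orange control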
RTF Ca sens act – cardiac RTF calcium sensitization. P19429+P45379. IANBD-labeled TnC RTF fluorescence at EC20 calcium; 0% EC20 calcium, 100% full calcium. activation, % at 7.2 µM. hit rate 0.24% among 340,000. AID 493008;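 active = activation above the mean over all tested compounds plus 3 SD, cut at about 30% in these data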;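 note: rise in fluorescence read as greater calcium sensitivity of cardiac thin filaments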
Keap1 Nrf2 FP – inhibitors of human Keap1-Nrf2 protein-protein interaction; Q14145; Keap1 Kelch-Nrf2 peptide fluorescence polarization, 1536-well; hit rate 0.15% among 340,000; inhibition, % at 9.4 µM; in the data active = inhibition above about 12%;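 note: human Keap1 Kelch domain with fluorescein labeled Nrf2 9mer peptide probe; 0% = neutral control wells and 100% = peptide positive control; higher means more block of Keap1 binding to Nrf2 peptide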
Target sequence (Q14145 whole entry, looked up, the tested form may be a part): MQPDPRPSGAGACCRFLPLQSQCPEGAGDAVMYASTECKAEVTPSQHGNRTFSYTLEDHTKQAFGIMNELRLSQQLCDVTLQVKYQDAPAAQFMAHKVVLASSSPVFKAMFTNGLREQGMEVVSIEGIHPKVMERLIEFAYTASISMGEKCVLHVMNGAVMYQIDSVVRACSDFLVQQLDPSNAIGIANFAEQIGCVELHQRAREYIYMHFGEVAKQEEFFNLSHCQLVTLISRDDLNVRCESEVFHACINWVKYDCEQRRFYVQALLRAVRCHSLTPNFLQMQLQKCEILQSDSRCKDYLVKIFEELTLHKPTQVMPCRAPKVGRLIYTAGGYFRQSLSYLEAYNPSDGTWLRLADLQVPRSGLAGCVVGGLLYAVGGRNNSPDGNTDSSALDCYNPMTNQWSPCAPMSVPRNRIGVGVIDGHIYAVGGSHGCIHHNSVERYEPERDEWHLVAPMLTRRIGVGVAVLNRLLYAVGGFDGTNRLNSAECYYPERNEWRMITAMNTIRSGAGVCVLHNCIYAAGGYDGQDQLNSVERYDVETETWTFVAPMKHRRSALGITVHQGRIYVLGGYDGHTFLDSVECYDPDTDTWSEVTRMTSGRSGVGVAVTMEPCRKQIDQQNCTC
E coli Lon inh – E. coli protease La inhibition | P0A9M0 | inhibition, % at 7.94 µM | purified E. coli Lon protease, fluorescence polarization | hit rate 0.42% among 360,000; in the data active = inhibition above about 13%, passing the limit was not always enough;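 note: 0% = enzyme with probe and DMSO and 100% = no enzyme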
RTF Ca sens inh – cardiac RTF calcium desensitization; P19429+P45379; IANBD-labeled cardiac RTF, Ca2+ fluorescence; inhibition, % at 7.15 µM; hit rate 0.12% among 340,000; AID 493244;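 active = inhibition above the mean inhibition of all tested compounds plus 3 SD, cut at about 17% in these data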;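 note: assay run at fixed EC70 calcium of 1.6 mM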
RTF Ca inh conf – confirmation of inhibitors of cardiac thin filament calcium sensitivity; hit rate 8% among 360; shares compounds with RTF Ca sens inh; reconstituted cardiac thin filaments, calcium sensitivity fluorescence; inhibition, % at 7.15 µM; AID 504635; in the data active = inhibition above about 18%
Active calls of the source: *; / = no result given. A selection: hits, their analogues and other compounds. The true share with any hit is near 0.82%.

SMILES	C-LANA FP	RTF Ca sens act	Keap1 Nrf2 FP	E coli Lon inh	RTF Ca sens inh	RTF Ca inh conf
O=C(CCCN1C(=O)/C(=C\c2ccccc2)SC1=S)Nc1ccc(O)cc1C(=O)O	-1	-2	-7	-8	3	/
CCCOc1ccc(F)cc1-c1cc(C(=O)NCc2cccs2)[nH]n1	/	/	/	-11	/	/
O=C(O)Cc1c[nH]c2ccc(O)cc12	0	4	-3	2	18*	1
CSc1ccc(S(=O)(=O)N2CCN(Cc3ccc4c(c3)OCO4)CC2)cc1	-3	-3	-3	-9	-10	/
Cc1cc(C)c2c(n1)sc1c(O)cc(=O)[nH]c12	0	0	-4	-5	-14	/
CC(=O)Nc1cccc(NC(=O)NC2CC(=O)N(c3ccc4c(c3)OCCO4)C2)c1 (stereo not given)	/	/	/	-20	/	/
CCSc1ncc(Cl)c(C(=O)Nc2ccccc2Cl)n1	-1	-1	-5	2	2	/
O=[N+]([O-])c1ccc(Nc2ccccc2)c2nonc12	-2	-6	-13	-28	2	/
CC(=O)C1=C(O)C(=CC=Cc2ccccc2)OC1=O	/	/	/	-66	/	/
CC(C)(C)C(=O)NC(n1cnc2c(N3CCOCC3)ncnc21)C(Cl)(Cl)Cl (stereo not given)	1	1	1	4	19*	-9
CC1(C(=O)Nc2cnc3ccccc3c2)CCN1Cc1cc2ccccc2o1 (stereo not given)	/	/	/	-17	/	/
NCCNC(=O)Cc1ccc(NC(=O)Cc2ccc(Nc3ncnc4c3ncn4[C@@H]3O[C@H](CO)[C@@H](O)[C@H]3O)cc2)cc1	-2	-4	0	-2	23*	-3
CNC(=O)c1nn(C)c(=O)[nH]c1=O	0	0	-4	7	-4	/
O=C(CN1C(=O)C2C3C=CC(C3)C2C1=O)NCc1ccccc1 (stereo not given)	0	0	1	4	-9	/
COc1ccc2c(c1)C(CC(C)=O)N(c1ccc(-c3cccs3)cc1)C(c1ccsc1)=C2 (stereo not given)	/	/	/	2	/	/
CC(C)CC(N)c1csc(Nc2cc(Oc3ccccc3)ncn2)n1 (stereo not given)	/	/	/	2	/	/
CC1(c2nnnn2Cc2ccccc2)CCC(=O)N1CCOc1ccccc1 (stereo not given)	/	/	/	-2	/	/
Cc1onc(-c2c(F)cccc2Cl)c1C(=O)Oc1ccccc1	/	/	/	-1	/	/
CNC(=S)N1N=C(c2ccc(Br)cc2)CC1c1ccc(Br)cc1 (stereo not given)	2	4	-7	-4	3	/
CN(C(=O)c1cccc(NC(=O)Cc2cccc(NC(=O)C3CCCN(C(=O)C4CCCCC4)C3)c2)c1)C1CCC1 (stereo not given)	6	-1	-3	-2	-7	/
CC(C)(C)c1ccc(C(=O)NCCC(=O)NCc2ccc(F)cc2)cc1	/	/	/	6	/	/
O=C1c2ccccc2C(=O)N1CC(O)Cn1nnc2ccccc21 (stereo not given)	-1	-1	1	1	-1	/
CC(O)c1nc2ccccc2n1CCCCOc1ccccc1 (stereo not given)	0	-2	-2	0	21*	-5
CCN(CC)S(=O)(=O)c1cc(NS(=O)(=O)c2cccc(Cl)c2Cl)ccc1C	-3	5	2	-2	47*	-1
CCOC(=O)C1CCCN(C(=O)c2sc(-c3ccccc3)nc2C)CC1 (stereo not given)	/	/	/	-1	/	/
SMILES	C-LANA FP	RTF Ca sens act	Keap1 Nrf2 FP	E coli Lon inh	RTF Ca sens inh	RTF Ca inh conf
Cn1nc(N)c2c(-c3ccccc3)c(C#N)c(N)nc21	2	0	-2	22	17*	-4
Cc1ccc(CS(=O)Cc2ccc(C(=O)NCc3ccc(OC(C)C)cc3)o2)cc1 (stereo not given)	2	3	-3	10	27*	-1
c1ccc(-c2noc(C34CC5CC(CC(C5)C3)C4)n2)nc1	0	2	2	-4	18*	-5
COC(=O)C1=COC(C)C2CN3CCc4c([nH]c5cc(OC)c(OC)cc45)C3CC12 (stereo not given)	33	30*	-2	37	-22	/
O=C(Nc1ccc(N2CCOCC2)c(Cl)c1)c1ccccc1Cl	0	0	-3	-9	50*	-5
O=C(CN1CCN(Cc2ccccc2)CC1)Nc1cccc(Cl)c1Cl	/	/	/	-7	/	/
c1ccc(Cc2nnc(-c3ccccc3)o2)cc1	-3	-2	4	-4	17*	-1
CCC(C)c1ccc(O)c(NC(=S)NC(=O)c2cccs2)c1 (stereo not given)	/	/	/	17	/	/
COc1ccc(NC(=S)N(Cc2ccccn2)Cc2ccccc2Cl)cc1	0	3	3	3	17*	2
C[C@H]1CN=C(Nc2ccccc2)N1CCCC1CCCC1	2	1	-4	2	19*	-2
COc1ccc(C(=NNc2ccccc2C(=O)O)c2ccc(OC)cc2)cc1	-1	0	1	1	17*	-4
CC(=O)Oc1ccc(C)cc1-n1nc2ccccc2n1	0	0	-1	-6	20*	-7
C/C(=N/NC(=O)CNC(=O)Cc1ccccc1)c1ccco1	0	39*	6	-5	-4	/
O=C(Nc1c2c(nn1-c1ccccc1)CS(=O)(=O)C2)c1ccc(Br)o1	/	/	/	-8	/	/
CN(Cc1ccccc1)C(=O)[C@@H]1CCCN1C(=O)[C@@H]1CCCN1C(=O)c1cccc(Cl)c1	/	/	/	0	/	/
CCC(CC)=N/N=C/c1c(O)n(CC)c2cc(C3=NNC(=O)CC3)ccc12	-1	2	0	-3	-5	/
CN(Cc1ccccc1)C(=O)c1ccc2nc([C@H]3C[C@H](O)[C@@H](CO)O3)[nH]c2c1	/	/	/	-1	/	/
CCc1cccc(NC(=O)C2CCCN(S(=O)(=O)c3cccs3)C2)c1 (stereo not given)	0	4	2	6	24*	-2
O=C(O)C1Nc2c(Cl)cc(Cl)cc2C2C=CCC12 (stereo not given)	26	-40	4	-12	55*	7
CC1=C(C(=O)N2CCCCCC2)CC(CC(=O)NCCCN(C)C)C(=O)N1Cc1ccc(F)cc1 (stereo not given)	/	/	/	-3	/	/
Cc1cc(OCCCC(=O)NC2=NCCS2)ccc1Cl	0	-4	-4	-2	17*	-3
Cc1cc(C)c(S(=O)(=O)NCc2ccc3c(c2)cc(C)n3C)c(C)c1	1	-1	-2	14	-11	/
CCOC(=O)CNC(=O)c1c(C)nn(-c2ccccc2)c1Cl	2	-1	-1	2	18*	-2
CC1(C)CCCN(C(=O)c2coc(=O)c(Br)c2)C1	64*	-17	-4	-6	22*	2
O=C(O)c1ccc(-n2cccc2/C=C2/SC(=O)N(CC(=O)N3CCCC3)C2=O)cc1	64*	-8	3	-6	26*	8
Cc1ccc2oc(=O)c3cnn(CC(=O)NCCN(C)C)c3c2c1	-1	-6	-2	-10	1	/
